Assay results: PubChem BioAssay (NCATS)
Results filed as inconclusive are left out. Active and inactive are the calls of the source. Unless noted, the call rests on the fitted dose curve; in most records, active means well fitted curve in the direction sought with a large enough effect; inconclusive means small, poorly fitted or top-dose-only effect, or another doubt; inactive means no such curve, though single readings can be large; an effect the other way counts as inactive or inconclusive.

Tests used:
[1] = Confirmation and Secondary Assay for Modulators of Hemoglobin Beta Chain Splicing at IVS2 654 locus (AID 910);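 further: HeLa cells stably carrying EGFP split by mutant beta-globin IVS2-654 intron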
Procedure, shortened: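 HeLa cells stably expressing EGFP interrupted by β-globin IVS2-654 intron, seeded overnight in Opti-MEM/2% FCS, then treated 2 days at 37 °C. Restored splicing read as total peak GFP intensity per well by laser scanning cytometry (488 nm excitation, 500–520 nm emission); 500 nM antisense PNA as control.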

[2] = target: Luciferin 4-monooxygenase (Photinus pyralis) (UniProt P08659); test: Biochemical firefly luciferase enzyme assay for NPC (AID 624030);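 further: purified P. pyralis luciferase at 10 nM with luciferin and ATP substrate; nearly all actives have a fitted effect of over 70% in size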
Procedure, shortened: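 Purified P. pyralis luciferase at 10 nM in 50 mM Tris Acetate (final), luminescence read within 5 minutes of enzyme addition to compounds. Activity normalised to PTC124 versus DMSO; concentration-response curves classed by r2, magnitude and activity.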

[3] = S16 Schwann cell viability assay (CellTiter-Glo assay) (AID 624031);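 further: native untransfected S16 rat Schwann cells; cellular ATP luminescence as a viability measure; nearly all actives have a fitted effect of over 70% in size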
Procedure, shortened: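 Concentration-effect curves come from CellTiter-Glo luminescence of S16 rat Schwann cells after 24 h compound exposure. Each reading was normalized to DMSO wells (0%) and wells without cells, and curves were ranked by r2 and response magnitude.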

[4] = S16 Schwann cell PMP22 intronic element beta-lactamase assay (AID 624044; calls by dose curve; further: nearly all actives have a fitted effect of over 15% in size); settings: S16 rat Schwann cells, PMP22 element beta-lactamase FRET, 24 h; ratio activity, negative = inhibition: at 38.3 µM (top of the series)
Procedure, shortened: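 Beta-lactamase reporter under a PMP22 intronic regulatory element in stable S16 rat Schwann cells; 24 h compound exposure. 460 nm blue signal normalized between DMSO (0%) and potassium clavulanate, with 535 nm FRET tracking viability; curves classed by r2 and response.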

[5] = tested on: PC26; test: qHTS profiling for inhibitors of Plasmodium falciparum proliferation (AID 504749); further: nearly all actives have a fitted effect of over 60% in size; further: potency means the concentration at half of the fitted maximal effect; settings: P. falciparum in erythrocytes, SYBR Green DNA, 72 h; series mostly up to 28.7 µM
Procedure, shortened: (§1)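 SYBR Green fluorescence (ex 485 nm, em 535 nm) reports parasite DNA after 72 h compound exposure of infected red cells at 0.3% parasitemia, 2.5% hematocrit; signal normalized to 0.29 uM artemisinin and vehicle wells.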

[6] = tested on: PC49; test: as above; settings: P. falciparum in erythrocytes, SYBR Green DNA, 72 h; series mostly up to 28.7 µM
Procedure, shortened: as §1

[7] = tested on: TAB109; test: as above; settings: P. falciparum in erythrocytes, SYBR Green DNA, 72 h; series mostly up to 28.7 µM
Procedure, shortened: as §1

[8] = S16 Schwann cell PMP22 intronic element firefly luciferase assay (AID 624032); further: nearly all actives have a fitted effect of over 30% in size; further: potency means the concentration at half of the fitted maximal effect
Procedure, shortened: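 Rat S16 Schwann cells stably carrying firefly luciferase driven by a PMP22 intronic element, in 10% FBS, treated 24 h at 37 C. ONE-Glo luminescence normalized to PTC124 control and DMSO (0%); curves classed by r2, magnitude and activity.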

Measured: Potency

Luciferin 4-monooxygenase (Photinus pyralis), sequence (P08659 whole entry, looked up): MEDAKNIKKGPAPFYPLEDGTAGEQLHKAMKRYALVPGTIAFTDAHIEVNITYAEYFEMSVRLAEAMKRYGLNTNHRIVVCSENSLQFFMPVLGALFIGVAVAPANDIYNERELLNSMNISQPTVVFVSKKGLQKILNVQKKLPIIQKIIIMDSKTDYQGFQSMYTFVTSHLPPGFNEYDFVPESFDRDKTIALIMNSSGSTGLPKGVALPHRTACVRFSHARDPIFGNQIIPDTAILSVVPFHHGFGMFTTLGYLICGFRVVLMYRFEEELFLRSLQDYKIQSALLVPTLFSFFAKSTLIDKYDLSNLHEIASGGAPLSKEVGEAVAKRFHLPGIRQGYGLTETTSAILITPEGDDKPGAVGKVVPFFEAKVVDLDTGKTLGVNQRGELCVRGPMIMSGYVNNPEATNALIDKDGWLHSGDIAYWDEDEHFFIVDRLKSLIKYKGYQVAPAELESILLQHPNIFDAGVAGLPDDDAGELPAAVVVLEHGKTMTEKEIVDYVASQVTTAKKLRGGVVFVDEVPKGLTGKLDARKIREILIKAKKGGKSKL

OCCN1CC(O)C(O)C(O)C1CO (centres undefined)
inactive: [1] | [2] | [3] | [4] | [5] | [6] | [7]

CC(=O)N[C@H]1[C@H](O[C@@H]2c3ccc(c(Cl)c3)Oc3cc4cc(c3O[C@@H]3O[C@H](CO)[C@@H](O)[C@H](O)C3C)Oc3ccc(cc3Cl)C[C@H]3NC(=O)[C@@H](N)c5ccc(O)c(c5)Oc5cc(O)cc(c5)[C@H](NC3=O)C(=O)N[C@H]4C(=O)N[C@H]3C(=O)N[C@@H]2C(=O)N[C@@H](C(=O)O)c2cc(O)cc(O[C@H]4O[C@H](CO)[C@@H](O)C(O)[C@@H]4O)c2-c2cc3ccc2O)O[C@H](CO)[C@@H](O)[C@@H]1O (some centres undefined)
inactive: [3] | [8] | [4] | [5] | [6]

C/C1=C2/[N-]C(C(CC(N)=O)[C@@]2(C)CCC(=O)NCC(C)OP(=O)([O-])O[C@H]2[C@@H](O)[C@@H](n3cnc4cc(C)c(C)cc43)O[C@@H]2CO)[C@]2(C)N=C(/C(C)=C3N=C(/C=C4N=C1C(CCC(N)=O)C\4(C)C)[C@@H](CCC(N)=O)[C@]\3(C)CC(N)=O)[C@@H](CCC(N)=O)[C@]2(C)CC(N)=O.CC(=O)O.[Co] (some centres undefined)
active: [8] 2560 nM
inactive: [3] | [5] | [6] | [7]

O=C(O)CC(O)CC(O)/C=C/c1c(C2CC2)nc2ccccc2c1-c1ccc(F)cc1 (centres undefined)
inactive: [3] | [4] | [5] | [6] | [7]

CN1[C@@H]2CC[C@@H]1CC(OC(=O)[C@H](CO)c1ccccc1)C2 (some centres undefined)
inactive: [2] | [3] | [8] | [4] | [5] | [7]

CC1(C)OC[C@@H]2O[C@@]3(C(=O)O)OC(C)(C)O[C@@H]3[C@@H]2O1
inactive: [2] | [3] | [8] | [4] | [5] | [6] | [7]

C=CC1CN2CCC1CC2[C@@H](O)c1ccnc2ccc(OC)cc12 (some centres undefined)
active: [8] 32200 nM | [5] 239 nM | [6] 282 nM | [7] 112 nM
inactive: [2] | [3] | [4]

CC(O)C(N)C(=O)O (centres undefined)
inactive: [3] | [8] | [4] | [5] | [6] | [7]

CCCCCCCCCCCCCCCC(=O)OCC(COP(=O)(O)OCC[N+](C)(C)C)OC(=O)CCCCCCCCCCCCCCC (centres undefined)
inactive: [3] | [8] | [4] | [5] | [6] | [7]
